# Assay results: the supplement of paper PMC4683952
# Counter-ions that a name gives are not always drawn. The campaign covered roughly 1,200 compounds. About 50 (4%) showed activity. The entries come from a sample that favours actives as a whole. Values without a mark were called inactive. No stated cut-off is given here; in the data, all actives reach 1.3 or more but so do some inactives.
# Test system: Lgr5 (MarsCy1-Lgr5-EGFP, U2OS)
# Assay: cell-surface Lgr5 expression (SCi1 fluorescence, background-subtracted) relative to WT DMSO (fold of DMSO control); higher = more Lgr5 at the plasma membrane, active = hit call of the paper
# Conditions: U2OS MarsCy1-Lgr5-EGFP stable; treatment time: overnight; 16 µM; library: Johns Hopkins Clinical Compound Library
row,SMILES,cell-surface Lgr5 expression
1,O=C([O-])C[NH+](CC(=O)[O-])CC(=O)[O-].O=C([O-])C[NH+](CC(=O)[O-])CC(=O)[O-].O=C([O-])C[NH+](CC(=O)[O-])CC(=O)[O-].[Na+].[Na+].[Na+].[Na+].[Na+].[Na+].[Na+].[O]=[Bi][O]C(=O)C[NH+](CC(=O)[O-])CC(=O)[O-] [Bismuth Sodium Triglycollamate (Nitrilotriacetic acid)],1.08
2,COc1ccc2[nH]c([S+]([O-])Cc3ncc(C)c(OC)c3C)nc2n1 (configuration not stated) [Tenatoprazole],1.17
3,[I-].[Na+] [Sodium iodide],1.13
4,"C[C@@H](C1=C(CCN(C)C)Cc2ccccc21)c1ccccn1 [Dimethindene (S, +) maleate]",1.32
5,CCCCCCCCCCCCN [Dodecylamine],0.823
6,C[N+](C)(CCOc1ccccc1)Cc1ccccc1.O=C([O-])c1cc2ccccc2cc1O [Bephenium hydroxy-naphthoate],1.05
7,Cc1cc(C(C)(C)CC(C)(C)C)ccc1OCCOCC[N+](C)(C)Cc1ccccc1 [Methylbenzethonium chloride],1.67 (active)
8,CCCCCCCCCCCC[N+](C)(C)Cc1ccccc1,0.391
9,CC(=O)SCC(Cc1ccccc1)C(=O)NCC(=O)OCc1ccccc1 (configuration not stated) [Racecadotril],1.24
10,N.O=C(O)CC(O)(CC(=O)O)C(=O)O.[Fe+3] [Ferric ammonium citrate],1.06
11,N=C(N)N [Guanidine hydrochloride],0.767
12,O.O.O.O.O.O.O.O=S(=O)([O-])[O-].[Mg+2] [Magnesium sulfate],1.04
13,C=CC1=C(C(=O)O)N2C(=O)[C@@H](NC(=O)/C(=N\O)c3csc(N)n3)[C@H]2SC1 [Cefdinir],1.06
14,O=C(O[C@@H]1Cc2c(O)cc(O)cc2O[C@@H]1c1ccc(O)c(O)c1)c1cc(O)c(O)c(O)c1 [Epicatechin gallate (-)],1.14
15,"C[C@](N)(Cc1ccc(O)c(O)c1)C(=O)O [Methyl-DOPA (alpha-methyl-L-beta-3,4-dihydroxyphenylalanine)]",0.929
16,"N[C@@H](Cc1ccc(O)c(O)c1)C(=O)O [Levodopa (L-beta-3,4-Dihydroxyphenylananine)]",0.449
17,NCCc1ccc(O)c(O)c1 [Dopamine (3-Hydroxytyramine hydrochloride)],1.51 (active)
18,NCCc1ccc(O)c(O)c1 [3-hydroxytyramine (Dopamine)],1.43 (active)
19,CC(=O)N[C@@H](CCC(N)=O)C(=O)O [Aceglutamide (N-acetyl-L-glutamine)],1.2

row,SMILES,cell-surface Lgr5 expression
1,CN1CC(O)C2=C/C(=N/NC(N)=O)C(=O)C=C21 (configuration not stated) [Carbazochrome (Adrenochrome semicarbazone)],1.16
2,Cc1cc(N)c2ccccc2c1O [Vitamin K5 hydrochloride],0.778
3,O=P([O-])(O)O.[K+] [Potassium phosphate monobasic],1.24
4,C[C@@H]1C[C@H]2[C@@H]3C[C@H](F)C4=CC(=O)C=C[C@]4(C)[C@@]3(F)[C@@H](O)C[C@]2(C)[C@@]1(O)C(=O)CO [Flumethasone],1.48 (active)
5,C[C@@H]1C[C@H]2[C@@H]3C[C@H](F)C4=CC(=O)C=C[C@]4(C)[C@@]3(F)[C@@H](O)C[C@]2(C)[C@@]1(O)C(=O)COC(=O)C(C)(C)C [Flumethasone pivalate],1.37 (active)
6,[Ca+2].[OH-].[OH-] [Calcium hydroxide],1.1
7,O.O=C([O-])CN(CCN(CC(=O)[O-])CC(=O)[O-])CC(=O)[O-].[Ca+2].[Na+].[Na+],1
8,O.O=C([O-])CN(CCN(CC(=O)[O-])CC(=O)[O-])CC(=O)[O-].[Ca+2].[Na+].[Na+] [Edetate calcium disodium (Calcium disodium versenate)],0.981
9,Cc1cc2nc3ccc(N(C)C)cc3[s+]c2cc1N [Tolonium chloride (Toluidine blue O)],1.15
10,c1ccc(-c2ccc(C(c3ccccc3)n3ccnc3)cc2)cc1 (configuration not stated) [Bifonazole],1.04
11,[Fe+3].[Fe+3].[O-2].[O-2].[O-2].[O-2].[Zn+2] [Calamine],0.886
12,Cc1ncc(CSSCc2cnc(C)c(O)c2CO)c(CO)c1O [Pyrithioxin],1.16
13,CN(C)CCOC(C)(c1ccccc1)c1ccc(Cl)cc1 (configuration not stated) [Chlorphenoxamine hydrochloride],1.15
14,O=C([O-])C(O)C(O)C(=O)[O-].[K+].[Na+] (configuration not stated) [Potassium sodium tartrate tetrahydrate],1.1
15,O=C[C@H](O)[C@@H](O)[C@H](O)[C@H](O)C(=O)[O-].[Na+] [Sodium glucuronate (D-Glucuronic acid)],1.32 (active)
16,O=CC(O)C(O)C(O)C(O)CO (configuration not stated) [Glucose (D)],1.02
17,"Cc1ccc2c(Br)cc(Br)c(O)c2n1 [Broquinaldol (5,7-dibromo-8-hydroxy-quinaldine)]",1.1
18,Cc1ccc(/C(=C\CN2CCCC2)c2cccc(/C=C/C(=O)O)n2)cc1 [Acrivastine],1.15
19,N[C@@H](C(=O)N[C@@H]1C(=O)N2C(C(=O)O)=C(Cl)CC[C@H]12)c1ccccc1 [Loracarbef],0.67

row,SMILES,cell-surface Lgr5 expression
1,CCCCN(CCCC)CCCOC(=O)c1ccc(N)cc1 [Butacaine],1.62 (active)
2,CCN(CC)CCOC(=O)c1ccc(N)cc1 [Procaine hydrochloride],0.937
3,CCCCOC(=O)c1ccc(N)cc1 [Butamben (n-butyl p aminobenzoate)],1
4,Cc1ncc(COP(=O)(O)O)c(C=O)c1O [Pyridoxal-5-phosphate],0.951
5,CCCCn1c(=O)c2c(ncn2CC(C)=O)n(CCCC)c1=O [Denbufylline],1.44
6,C[C@@H](O[C@H]1OCCN(Cc2n[nH]c(=O)[nH]2)[C@H]1c1ccc(F)cc1)c1cc(C(F)(F)F)cc(C(F)(F)F)c1 [Aprepitant],1.01
7,Cn1c(NCCN(CCO)CCCc2ccc([N+](=O)[O-])cc2)cc(=O)n(C)c1=O [Nifekalant],0.923
8,[Cl-].[Cl-].[Cl-].[In+3] [Indium(III) chloride],0.736
9,CCN(CC)CC(=O)Nc1c(C)cccc1C [Lidocaine],1.19
10,Cc1cccc(C)c1NC(=O)C(C)N (configuration not stated) [Tocainide hydrochloride],1.07
11,CC[N+](CC)(CC)CC(=O)Nc1c(C)cccc1C [Lidocaine N-ethyl bromide],1.39 (active)
12,O[C@@H]1[C@H](O)[C@@H](O)C=C[C@H]1O [Conduritol],1.03
13,O=C(O)c1cc(-c2ccccc2)nc2ccccc12 [Cinchophen (2-phenyl 4-quinoline carboxylic acid)],1.45 (active)
14,O=C(O)c1ccccc1I [2-Iodobenzoic acid],1.04
15,Nc1c2ccccc2nc2ccccc12 [Aminacrine (9-Aminoacridine)],0.26
16,O=C(O)c1cc(O)c(O)c(O)c1 [Gallic acid],0.979
17,O=C(Nc1ccccc1)c1cc(Cl)ccc1O [5-Chlorosalicylanilide],1.12
18,COC1=C(OC)C(=O)C(CCCCCCCCCCO)=C(C)C1=O [Idebenone],1.04
19,CC1(C)S[C@@H]2[C@H](NC(=O)COc3ccccc3)C(=O)N2[C@H]1C(=O)O.CN(C)[C@@H]1C(O)=C(C(=O)NCN2CCN(CCO)CC2)C(=O)[C@@]2(O)C(O)=C3C(=O)c4c(O)cccc4[C@@](C)(O)[C@H]3C[C@@H]12 [Penimepicycline],0.846
